Each structure is given as a SMILES string. Compounds without any hit were thinned out: in the full panel of roughly 83,000, 20% have a hit.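 Values shown are percent growth following 48 h exposure of cells in 96-well plates to a single concentration of compound; below 10 was considered active.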 A number with no mark means an inactive call. The source made the active and inactive calls.

In PubChem BioAssay (NCI) one finds growth data, which are given here for nine compounds.

Holding throughout (assay): NCI-60 one-dose screen, 48 h (100 = growth as untreated, 0 = no growth, -100 = all killed)
The subject of one assay is SK-MEL-2 melanoma. To be noted: 10 µM unless noted.
The test system of the next assay is SN12C renal. As to conditions: 10 µM unless noted.
The next assay relates to UO-31 renal. To be noted: 10 µM unless noted.
In another assay the test system is TK-10 renal. To be noted: 10 µM unless noted.
Another assay deals with ACHN renal. As to conditions: 10 µM unless noted.
Another assay has as its system CAKI-1 renal. To be noted: 10 µM unless noted.
The subject of another assay is A498 renal. To be noted: 10 µM unless noted.
The test system of the next assay is CCRF-CEM leukemia. As to conditions: 10 µM unless noted.
A further assay relates to MOLT-4 leukemia. As to conditions: 10 µM unless noted.
In another assay the test system is SR leukemia. To be noted: 10 µM unless noted.
The test system of another assay is RPMI-8226 leukemia. To be noted: 10 µM unless noted.
Another assay has as its system OVCAR-8 ovarian. As to conditions: 10 µM unless noted.
Another assay concerns OVCAR-5 ovarian. To be noted: 10 µM unless noted.
The next assay has as its system OVCAR-4 ovarian. As to conditions: 10 µM unless noted.
Another assay deals with SK-OV-3 ovarian. To be noted: 10 µM unless noted.
The test system of the next assay is IGROV1 ovarian. To be noted: 10 µM unless noted.
Another assay deals with OVCAR-3 ovarian. As to conditions: 10 µM unless noted.
The next assay deals with HS 578T breast. As to conditions: 10 µM.
In another assay the test system is NCI/ADR-RES ovarian. To be noted: 10 µM unless noted.
A further assay relates to EKVX NSCLC. As to conditions: 10 µM unless noted.

Turning to `FC(F)(F)C1=NNC(c2ccc3ccccc3c2)=NN1`, the growth was 111% in the assay with SK-MEL-2 melanoma; 93.7% in the assay with SN12C renal; 65.6% with UO-31 renal; 129% in the assay on TK-10 renal; 90.1% with ACHN renal; 102% in the assay on CAKI-1 renal. For the same compound, the growth was 90.5% in the assay on A498 renal; 92.4% in the assay on CCRF-CEM leukemia; 107% in the assay on MOLT-4 leukemia; 95% in the assay on SR leukemia; 94% in the assay on RPMI-8226 leukemia; 97.4% with OVCAR-8 ovarian. In addition, the growth with OVCAR-5 ovarian is 96.9%; in the assay with OVCAR-4 ovarian it was 96.2%; in the assay on SK-OV-3 ovarian, 104%; in the assay with IGROV1 ovarian it was 103%; in the assay with OVCAR-3 ovarian, 101%; in the assay on HS 578T breast, 95.9%.
With `C/C(=N\OC(=O)Nc1cccc(Cl)c1)c1ccccc1`, the growth is 106% with SK-MEL-2 melanoma; 95% in the assay on SN12C renal; 82.8% in the assay with UO-31 renal; 109% with TK-10 renal; 101% with ACHN renal; 106% in the assay on CAKI-1 renal. For the same compound, the growth is 42.8% in the assay with A498 renal; 89.1% in the assay on CCRF-CEM leukemia; 89.9% with MOLT-4 leukemia; 74% in the assay with SR leukemia; 95.8% with RPMI-8226 leukemia; 104% in the assay with OVCAR-8 ovarian. For the same compound, the growth in the assay on OVCAR-5 ovarian was 91%; with OVCAR-4 ovarian, 94.7%; with SK-OV-3 ovarian, 108%; in the assay on IGROV1 ovarian it was 115%; with OVCAR-3 ovarian it was 113%; with NCI/ADR-RES ovarian, 108%.
For `COc1ccc(C(=O)c2c(N)nc3n2CCCC3)cc1OC`, the growth is 103% with SK-MEL-2 melanoma; 109% in the assay with SN12C renal; 84.3% in the assay on UO-31 renal; 92.8% in the assay with TK-10 renal; 107% in the assay on ACHN renal; 93.9% in the assay on CAKI-1 renal. The growth was 98.6% in the assay on A498 renal; 99.8% in the assay on CCRF-CEM leukemia; 84.1% in the assay with MOLT-4 leukemia; 84.3% in the assay on SR leukemia; 99.3% in the assay on RPMI-8226 leukemia; 95.4% in the assay with OVCAR-8 ovarian. The growth in the assay on OVCAR-5 ovarian is 111%; in the assay on OVCAR-4 ovarian, 107%; with SK-OV-3 ovarian, 105%; in the assay on IGROV1 ovarian it was 99.4%; with HS 578T breast, 108%; with NCI/ADR-RES ovarian, 107%.
Turning to `CCOC(=O)c1ccc(NC(=O)NC2=NCCS2)cc1`, the growth was 76.6% in the assay on SK-MEL-2 melanoma; 45.4% in the assay on SN12C renal; 36.5% in the assay on UO-31 renal; 97.5% in the assay on TK-10 renal; 78.9% in the assay with ACHN renal; 35.3% in the assay on CAKI-1 renal. In addition, the growth is -7.64% (active) in the assay with A498 renal; 7.22% (active) in the assay with CCRF-CEM leukemia; 19.7% in the assay with MOLT-4 leukemia; 17.6% with SR leukemia; 13.9% with RPMI-8226 leukemia; 27.1% in the assay on OVCAR-8 ovarian. Besides, the growth in the assay with OVCAR-5 ovarian was 96.5%; with OVCAR-4 ovarian, 70.6%; with SK-OV-3 ovarian, 11.5%; in the assay with IGROV1 ovarian it was 21.5%; in the assay on OVCAR-3 ovarian, -53.7% (active); in the assay on HS 578T breast, 42.7%.
As to `COc1cccc(NC(=O)[C@H](C(C)C)n2c(=O)[nH]c3ccccc3c2=O)c1`, the growth in the assay with SK-MEL-2 melanoma was 101%; in the assay on SN12C renal, 105%; with UO-31 renal, 101%; with TK-10 renal, 105%; in the assay on ACHN renal, 104%; with CAKI-1 renal, 97.6%. The growth with A498 renal is 114%; in the assay with CCRF-CEM leukemia, 94.8%; in the assay on MOLT-4 leukemia, 96.8%; with SR leukemia, 95.8%; in the assay on RPMI-8226 leukemia it was 98.6%; in the assay with OVCAR-8 ovarian it was 96.9%. Further, the growth with OVCAR-5 ovarian is 108%; in the assay with OVCAR-4 ovarian, 105%; in the assay with SK-OV-3 ovarian, 101%; in the assay on IGROV1 ovarian it was 113%; in the assay on OVCAR-3 ovarian, 109%; with HS 578T breast it was 110%.
On to `O=C1C(Cl)=C(N/N=c2/[nH][nH]/c(=N/NC3=C(Cl)C(=O)c4ccccc4C3=O)c3ccccc23)C(=O)c2ccccc21`, for which the growth is 96.4% with SK-MEL-2 melanoma; 56.4% in the assay on SN12C renal; 54.7% in the assay on UO-31 renal; 130% in the assay on TK-10 renal; 61.9% in the assay with ACHN renal; 104% with CAKI-1 renal. Further, the growth with A498 renal was 57%; in the assay with CCRF-CEM leukemia, 16.5%; with MOLT-4 leukemia it was 11.4%; with SR leukemia it was 19.7%; in the assay on RPMI-8226 leukemia, 33.8%; in the assay with OVCAR-8 ovarian, 78.1%. The growth in the assay on OVCAR-5 ovarian was 119%; in the assay with OVCAR-4 ovarian, 78.5%; in the assay on SK-OV-3 ovarian, 73.6%; in the assay on IGROV1 ovarian, 59.6%; in the assay with OVCAR-3 ovarian, 66.2%; with HS 578T breast, 37.4%. In addition, the growth in the assay on NCI/ADR-RES ovarian was 66.1%.
Regarding `COC(=O)c1ccc(NC(N)=NCCC(C)(C)c2ccc(C(F)(F)F)cc2)nc1`, the growth in the assay on SK-MEL-2 melanoma is 70.3%; in the assay on EKVX NSCLC, 20.3%; in the assay on SN12C renal, 53.4%; with UO-31 renal, 34.2%; in the assay on ACHN renal, 65.2%; in the assay on A498 renal it was 51.8%. The growth in the assay with CCRF-CEM leukemia was 34.2%; with MOLT-4 leukemia it was 4.23% (active); in the assay on SR leukemia, -22.2% (active); with RPMI-8226 leukemia it was -48.8% (active); in the assay on OVCAR-8 ovarian it was 50.1%; with OVCAR-5 ovarian it was 74.2%. Besides, the growth in the assay with OVCAR-4 ovarian was 31.6%; in the assay with SK-OV-3 ovarian, 60.2%; in the assay on IGROV1 ovarian, 54.7%; with HS 578T breast it was 75.5%; in the assay with NCI/ADR-RES ovarian, 36.6%.
Regarding `CCc1ccc(Nc2cc(C)c3ccc(O)cc3n2)cc1`, the growth in the assay on SK-MEL-2 melanoma was 85%; in the assay on SN12C renal, 77%; in the assay with UO-31 renal, 44.1%; in the assay with TK-10 renal it was 74.1%; in the assay on ACHN renal it was 73.8%; with CAKI-1 renal, 53%. For the same compound, the growth in the assay with A498 renal was 93.7%; in the assay on CCRF-CEM leukemia, 68.9%; in the assay with MOLT-4 leukemia, 62.9%; in the assay with SR leukemia, 43.9%; with RPMI-8226 leukemia, 29.9%; in the assay on OVCAR-8 ovarian, 80%. The growth was 83.7% in the assay on OVCAR-5 ovarian; 75.7% with OVCAR-4 ovarian; 90.1% in the assay on SK-OV-3 ovarian; 53.8% with IGROV1 ovarian; 81% with OVCAR-3 ovarian; 87.6% in the assay with HS 578T breast.
As for `COc1cc2cc(C(=O)Nc3ccccc3)c(N)nc2cc1OC`, the growth in the assay with SK-MEL-2 melanoma is -62% (active); with SN12C renal, 49.1%; with UO-31 renal it was 5.81% (active); in the assay on TK-10 renal, -48% (active); in the assay on ACHN renal, -0.0696% (active); in the assay on CAKI-1 renal it was -13.8% (active). The growth was 52.4% in the assay with A498 renal; -21.7% (active) in the assay on CCRF-CEM leukemia; -44.6% (active) in the assay with MOLT-4 leukemia; -35.8% (active) with SR leukemia; -21.2% (active) in the assay with RPMI-8226 leukemia; -44.8% (active) in the assay with OVCAR-8 ovarian. For the same compound, the growth is 73% in the assay with OVCAR-5 ovarian; 22.3% in the assay on OVCAR-4 ovarian; 23% in the assay on SK-OV-3 ovarian; -11.7% (active) in the assay with IGROV1 ovarian; 27.8% in the assay with OVCAR-3 ovarian; 36.2% in the assay on HS 578T breast. Also, the growth with NCI/ADR-RES ovarian is -29.1% (active).
